# Sampled rows, rich in hits. Any-hit rate of the full collection: about 1.2%.
# S1P2 antag = antagonists of human S1P2 receptor; cell-based S1P2 antagonist assay, inhibition at 5 uM; inhibition, % at 5 µM; 0.21% of 97,000 active; in the data active = inhibition above about 45%;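 note: CRE beta-lactamase reporter cells expressing human S1P2 stimulated with S1P; 0% = agonist at EC80 alone and 100% = agonist plus reference antagonist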
# S1P2 ag = activates the human S1P2 receptor. S1P2-expressing cell line, agonist reporter read-out. 0.46% of 97,000 active. activation, % at 4.5 µM. AID 729. O95136; in the data active = activation above about 16%;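 note: 0% = vehicle low control and 100% = maximal reference agonist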
# GALR2 agonist = GALR2 (human) receptor agonism; activation, % (test concentration not listed); O43603; GALR2-expressing cells, agonist activation read-out; AID 803; 0.48% of 140,000 active; in the data active = activation above about 5%, passing the limit was not always enough;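 note: 0% = vehicle buffer wells and 100% = reference agonist at full effect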
# Target sequence (O43603 whole entry, looked up): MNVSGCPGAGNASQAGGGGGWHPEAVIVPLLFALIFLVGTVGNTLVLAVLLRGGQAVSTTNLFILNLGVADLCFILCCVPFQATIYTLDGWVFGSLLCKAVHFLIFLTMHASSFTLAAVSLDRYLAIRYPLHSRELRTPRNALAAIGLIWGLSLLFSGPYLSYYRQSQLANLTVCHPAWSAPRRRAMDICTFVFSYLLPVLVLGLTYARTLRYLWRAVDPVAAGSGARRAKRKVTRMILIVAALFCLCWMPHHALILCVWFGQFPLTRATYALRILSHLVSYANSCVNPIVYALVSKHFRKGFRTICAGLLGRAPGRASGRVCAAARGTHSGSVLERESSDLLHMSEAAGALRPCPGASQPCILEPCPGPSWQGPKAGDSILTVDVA
# GALR2 antag = GALR2 (human) receptor antagonism | O43603 | GALR2-expressing cells, antagonist mode | inhibition, % at 4 µM | 0.39% of 140,000 active | AID 828; in the data active = inhibition above about 27%;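 note: cells stimulated with galanin 1-16 at roughly its EC80; 0% = agonist challenge control and 100% = basal control without agonist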
# GALR2 agon conf = confirmation of human galanin receptor 2 (GALR2) agonists; shares compounds with GALR2 agonist; GALR2-expressing cells, agonist activation; activation, % at 5.6 µM; 10% of 460 active; AID 864; in the data active = activation above about 8.4%;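 note: 0% = buffer-only vehicle wells and 100% = full reference agonist response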
# BLA activ ctr = beta-lactamase activation, GALR2 counterscreen. CHO NFAT-bla reporter, beta-lactamase FRET activation. AID 865. activation, % at 5.6 µM. 10% of 460 active. shares compounds with GALR2 agonist;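 active = activation above the screen-wide mean activation plus 3 SD, cut at about 8% in these data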;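 note: 0% = DMSO with PBS wells and 100% = thapsigargin positive control wells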
# * = called active by the depositor; . = no result shown.
SMILES,S1P2 antag,S1P2 ag,GALR2 agonist,GALR2 antag,GALR2 agon conf,BLA activ ctr
COc1ccc(C2CC(c3cccs3)=NN2C(=O)c2ccc(Br)o2)cc1 (stereo unspecified),.,.,0.6,-4.1,.,.
O=C(/C=C(/c1ccc(Cl)cc1)n1cncn1)c1ccccc1,.,.,-1.8,0.4,.,.
O=C(CSc1ccc2nnc(-c3cccc(F)c3)n2n1)N1CCCc2ccccc21,.,.,9.1*,2.5,9.7*,7.8
COc1cc(NC(=O)Cc2nn(C)c(=O)c3ccccc23)cc(OC)c1,19.2,-5.4,-0.6,17.6,.,.
CN(C)c1ccc(/C=C2/SC(=O)N(CCN=C3NS(=O)(=O)c4ccccc43)C2=O)cc1,.,.,12.7*,7.7,5.0,-1.8
Cc1ccc(S(=O)(=O)N2CCN(C(=O)COc3ccc(NC(=O)c4ccco4)cc3)CC2)cc1,2.5,-4.2,12.8*,3.6,-0.8,-2.4
CC1(C)CC(=O)C(C=Nc2ccc(O)cc2)=C(O)C1,10.2,-10.6,-0.8,-0.1,.,.
CCSc1nnc(-c2cccnc2)n1-c1ccc(C)c(Cl)c1,-6.4,-3.4,8.9,-32.2,0.0,-0.2
COC(=O)c1cc2c(ccn2-c2ccc(F)cc2)n1CC(C)C,4.6,-4.0,8.8*,-26.4,2.9,5.9
C[N+]1(CC(=O)Nc2ccc(F)cc2)CCN(C(=O)c2ccco2)CC1,1.8,-9.6,-2.7,1.6,.,.
Cc1ccc(S(=O)(=O)C(C#N)c2nc3ccccc3nc2N2CC(C)OC(C)C2)cc1C (stereo unspecified),1.2,-7.3,-1.3,0.2,.,.
C[n+]1cc[nH]c1SCC(=O)c1ccccc1,5.3,-1.9,-2.4,-5.2,.,.
COCCN1C=C(C(=O)OC)C(c2ccc(OC)c(OC)c2)C(C(=O)OC)=C1,20.1,3.5,0.3,-15.8,.,.
CC(C)Cn1c(-c2ccc(Cl)cc2)cnc1SCC(=O)N1CCOCC1,29.8,-2.0,20.9*,-0.5,-1.4,-1.0
COc1ccc(C2CC(c3ccccc3)=NN2c2ccc(/C=N/NC(=O)c3ccncc3)cc2)cc1 (stereo unspecified),22.0,8.5,16.7*,24.2,2.2,1.1
O=C(O)O,.,.,-1.1,10.7,.,.
Cc1cc(C)c(NC(=O)/C(=C/c2ccccc2)c2ccccc2)c(C)c1,.,.,-1.6,-1.4,.,.
NS(=O)(=O)c1ccc(CCNc2nc3c(-c4cccc(F)c4)nnn3c3ccccc23)cc1,.,.,11.1*,18.0,2.8,2.1
CC1CCN(c2ccccc2NC(=S)NC(=O)c2ccc(-c3cccc([N+](=O)[O-])c3)o2)CC1,8.9,-2.5,20.9*,8.1,-0.7,-0.8
CCOc1ccc(OCC)c(NC(=O)CSc2nc3c(c(=O)n(C)c(=O)n3C)n2CC)c1,-18.3,4.1,-1.8,-1.4,.,.
CC1=CC(C)(C)N(C(=O)CSc2nnc(N)s2)c2cc(C)c(C)cc21,-14.2,0.4,42.7*,-9.6,-0.5,-0.6
COCCCNC(=O)c1cn(CC(C)C)c(=O)c2c1c1ccccc1n2C,-5.0,-5.5,19.9*,-5.5,-0.4,-2.8
CC(C)N1C(=O)S/C(=C/c2cccnc2)C1=O,20.9,-6.9,-2.1,8.3,.,.
Cc1ccc(NC(=O)CN2CCCN(S(=O)(=O)c3ccc(Br)s3)CC2)cc1,-11.9,-3.0,8.5,-2.7,0.3,-1.1
O=C(Cc1ccc(Br)cc1)N1CCN(c2ccccc2O)CC1,-5.3,-0.4,-1.6,-5.0,.,.
SMILES,S1P2 antag,S1P2 ag,GALR2 agonist,GALR2 antag,GALR2 agon conf,BLA activ ctr
CCCCN1C2=C(C(=O)CCC2)C(c2ccc(Cl)c(Cl)c2)C2=C1c1ccccc1C2=O (stereo unspecified),17.0,-0.4,-0.7,2.3,.,.
O=S(=O)(c1cccc2ccccc12)n1nnc2ccccc21,-14.1,-3.7,93.9*,-13.9,-0.9,-2.3
CC(C)OC(=O)CSc1nnc(-c2ccccc2)n1N,-7.0,-3.5,-0.8,-6.1,.,.
CCOC(=O)c1c(C#N)c(SCC(=O)Nc2ccc(OC)cc2)nc2c1CN(CC)CC2,4.0,-2.5,67.2*,-1.3,0.5,-0.6
C/C(CC(=O)Nc1ccc(OCc2ccccc2)cc1)=N\NC(=O)C(=O)Nc1ccc(C)c(Cl)c1,-11.8,-2.5,-2.7,0.4,.,.
COc1ccc2cc(-c3cc(C(=O)OCC(=O)NC4CCS(=O)(=O)C4)c4ccccc4n3)ccc2c1 (stereo unspecified),.,.,11.0*,13.6,14.0*,25.1*
Cc1ccc(Nc2cnn(C34CC5CC(CC(CC(=O)O)(C5)C3)C4)c(=O)c2Cl)cc1,-0.5,-2.4,11.1,-7.8,-1.0,-2.0
CCOC(=O)Cc1csc(NC(=O)CSc2ncnc3c2cnn3-c2ccc(OC)cc2)n1,-0.9,-5.3,11.8*,1.6,-0.1,-1.5
CCC(C)C(NC(=O)c1ccccc1NC(=O)c1ccc(OC)cc1)C(=O)NCc1ccco1 (stereo unspecified),5.6,-0.5,14.2*,0.8,7.0,4.0
Cc1cccc(NC(=S)NC(NC(=O)OCc2ccccc2)C(Cl)(Cl)Cl)c1 (stereo unspecified),8.6,-4.3,-3.4,-7.1,.,.
N#Cc1c(-c2ccccc2)cc(-c2ccco2)c(C#N)c1N,-34.8,10.9,9.6,-5.7,7.7,10.7*
CC(Cc1ccccc1)C(=O)N[C@@H](CO)Cc1ccccc1 (stereo partly specified),.,.,23.3*,-5.4,-0.5,-0.6
COC(=O)c1cc2c(ccn2-c2ccc(F)cc2)n1C(C)C,3.8,-1.6,1.9,1.1,.,.
O=C(NC1CCCCC1)C(c1ccc(Cl)cc1)N1CCC2(CC1)OCCO2 (stereo unspecified),0.3,-2.3,10.8*,-9.2,-1.1,-3.2
CC1=NOC(=O)/C1=C\c1ccc(-c2cc(Cl)ccc2Cl)o1,-11.6,-4.1,-3.7,-20.1,.,.
CC(=O)CCn1c(=O)n(CCC(C)=O)c(=O)n(CCC(C)=O)c1=O,5.0,-14.2,36.4*,-0.4,-1.2,-2.7
O=[N+]([O-])c1cccc(N/N=C/c2cccc3ccccc23)c1,.,.,-2.1,23.2,.,.
c1ccc(COc2ccc(-c3csnn3)cc2)cc1,21.3,0.8,-0.6,-3.5,.,.
COc1ccc(CNC(=O)C(c2ccncc2)N(C(=O)Cc2cccs2)c2ccc(C)cc2)cc1 (stereo unspecified),14.4,-4.4,0.5,2.2,.,.
O=C(c1ccccc1CCc1ccccc1)N1CCN(c2ccccn2)CC1,-4.2,-1.2,-0.7,6.8,.,.
Cc1cccc(C2=NC(C(F)(F)F)(C(F)(F)F)c3c(n(-c4ccc(F)cc4)c(=O)[nH]c3=O)N2)c1,.,.,-1.6,-0.3,.,.
Cc1nn(C)c(C)c1/C=N/NC(=O)CCn1cc([N+](=O)[O-])cn1,.,.,91.8*,-5.4,-0.9,-1.0
CCOCCCn1c(=N)c(C(=O)NCc2ccc3c(c2)OCO3)cc2c(=O)n3ccccc3nc21,-18.2,0.2,1.2,-7.3,.,.
O=C(Cn1c(COc2ccccc2)nc2ccccc21)Nc1cc(Cl)ccc1Cl,.,.,10.1*,1.3,3.7,5.4
C[C@@H]1NC(=O)c2cc([N+](=O)[O-])cc(I)c2OCC[C@@H](C(=O)NC(CC(=O)O)C(N)=O)NC(=O)[C@H](CC(N)=O)NC1=O (stereo partly specified),.,.,-3.0,0.0,.,.
